# Inconclusive results are not listed. The source holds several records for some structures; these can differ, active in one and inactive in another. Calls of active or inactive are those of the source. How the source made its calls: active means hit-call score of the fitted dose curve at least 0.9, where 1 is the maximum; inconclusive means response in the unintended direction; inactive means score below 0.9.
# Assays:
# [1] = molecular target: human Acetylcholinesterase (AChE), ACHE (gene 43) (UniProt P22303); test: NVS_ENZ_hAChE: NovaScreen (NVS) Enzymatic Assay for human Acetylcholinesterase (AChE) (AID 2283129)
# Chain of human Acetylcholinesterase (AChE), ACHE (gene 43) (P22303 whole entry, looked up): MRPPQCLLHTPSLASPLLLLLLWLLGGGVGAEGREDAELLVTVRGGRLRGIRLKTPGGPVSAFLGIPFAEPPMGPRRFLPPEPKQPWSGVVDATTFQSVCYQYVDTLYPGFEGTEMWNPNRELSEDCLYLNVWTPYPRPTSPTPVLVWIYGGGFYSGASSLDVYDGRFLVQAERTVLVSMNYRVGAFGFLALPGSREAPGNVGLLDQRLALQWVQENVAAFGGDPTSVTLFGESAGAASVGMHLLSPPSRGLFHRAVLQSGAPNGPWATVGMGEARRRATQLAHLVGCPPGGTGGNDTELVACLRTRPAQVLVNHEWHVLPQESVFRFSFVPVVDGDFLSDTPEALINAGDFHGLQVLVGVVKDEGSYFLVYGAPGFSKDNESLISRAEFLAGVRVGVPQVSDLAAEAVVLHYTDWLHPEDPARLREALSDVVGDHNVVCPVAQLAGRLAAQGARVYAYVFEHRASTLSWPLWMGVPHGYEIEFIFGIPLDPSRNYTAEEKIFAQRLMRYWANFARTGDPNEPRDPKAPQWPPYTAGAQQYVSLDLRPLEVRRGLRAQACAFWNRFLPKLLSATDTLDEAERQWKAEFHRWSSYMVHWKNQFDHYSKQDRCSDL
# Summary of the method: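 Actives from a duplicate single-point screen (25 uM) were followed up in concentration series. Enzyme activity read by absorbance (colorimetric) 0.33 hour after dosing, cell-free, normalized to DMSO, with loss of signal scored.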
# [2] = molecular target: rat CYP2C12, Cyp2c12 (gene 25011) (UniProt P11510); test: NVS_ADME_rCYP2C12: NovaScreen (NVS) CYP450-related Enzyme Activity (ADME) Assay for rat CYP2C12 (AID 2283119)
# Summary of the method: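 Fluorescent-substrate turnover by recombinant rat CYP2C12, measured at 0.5 h, normalized to acetonitrile vehicle. Chemicals screened first at a single 10 uM concentration in duplicate, with concentration series for actives.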
# [3] = molecular target: rat CYP2D1, Cyp2d1 (gene 266684) (UniProt P10633); test: NVS_ADME_rCYP2D1: NovaScreen (NVS) CYP450-related Enzyme Activity (ADME) Assay for rat CYP2D1 (AID 2283122)
# Summary of the method: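 Rat CYP2D1 enzyme activity measured by fluorescence intensity in a cell-free format, 0.75 h post-dosing, acetonitrile as negative control. Screening at 10 uM in duplicate, with actives followed in concentration series up to 20 uM.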
# [4] = molecular target: human Raf-1 Proto-Oncogene, serine/threonine Kinase (RAF1), RAF1 (gene 5894) (UniProt P04049); test: NVS_ENZ_hRAF1: NovaScreen (NVS) Enzymatic Assay for human Raf-1 Proto-Oncogene, serine/threonine Kinase (RAF1) (AID 2283216)
# Summary of the method: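 Single-point screening at 25 uM (duplicate), followed by singleton concentration-response to 50 uM maximum for chemicals exceeding threshold. Enzyme activity from fluorescent substrate-product mobility-shift separation after 1 h, relative to DMSO.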
# [5] = molecular target: human Caspase 2 (CASP2), CASP2 (gene 835) (UniProt P42575); test: NVS_ENZ_hCASP2: NovaScreen (NVS) Enzymatic Assay for human Caspase 2 (CASP2) (AID 2283135)
# Summary of the method: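 Single-point duplicate testing at 25 uM preceded concentration series topping at 50 uM. Activity of the recombinant E. coli-derived protease was followed by fluorescent substrate cleavage 1 h post-dosing, relative to DMSO.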
# [6] = molecular target: human AMP-activated Protein Kinase, alpha 1 (AMPKa1), PRKAA1 (gene 5562) (UniProt Q13131); test: NVS_ENZ_hAMPKa1: NovaScreen (NVS) Enzymatic Assay for human AMP-activated Protein Kinase, alpha 1 (AMPKa1) (AID 2283130)
# Chain of human AMP-activated Protein Kinase, alpha 1 (AMPKa1), PRKAA1 (gene 5562) (Q13131 whole entry, looked up): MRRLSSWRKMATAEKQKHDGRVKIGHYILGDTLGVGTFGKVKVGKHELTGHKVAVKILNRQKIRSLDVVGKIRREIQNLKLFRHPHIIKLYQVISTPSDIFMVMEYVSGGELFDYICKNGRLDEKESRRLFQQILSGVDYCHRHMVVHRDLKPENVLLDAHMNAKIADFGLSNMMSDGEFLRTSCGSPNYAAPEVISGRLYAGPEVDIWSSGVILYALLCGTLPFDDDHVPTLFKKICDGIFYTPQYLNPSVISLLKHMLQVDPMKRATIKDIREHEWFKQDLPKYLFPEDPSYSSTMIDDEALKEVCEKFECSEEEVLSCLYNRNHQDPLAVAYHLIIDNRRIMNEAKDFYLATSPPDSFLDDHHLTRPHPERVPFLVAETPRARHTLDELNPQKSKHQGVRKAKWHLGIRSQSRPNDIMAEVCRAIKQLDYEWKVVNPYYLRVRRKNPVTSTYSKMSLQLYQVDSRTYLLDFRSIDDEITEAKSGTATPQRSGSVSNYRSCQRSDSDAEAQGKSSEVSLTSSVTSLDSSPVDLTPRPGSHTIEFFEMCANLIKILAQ
# Summary of the method: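 Compounds were screened in duplicate at 25 uM, and those reaching ~30% inhibition were titrated up to 50 uM. The enzyme was recombinant human AMPKα1, and kinase turnover was read by fluorescence/mobility shift 1 h post-dosing as loss of signal versus DMSO.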
# [7] = molecular target: human Fibroblast Growth Factor Receptor 1 (FGFR1), FGFR1 (gene 2260) (UniProt P11362); test: NVS_ENZ_hFGFR1: NovaScreen (NVS) Enzymatic Assay for human Fibroblast Growth Factor Receptor 1 (FGFR1) (AID 2283159);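 on AC50: hits lower the signal so potencies describe inhibitors of the kinase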
# Chain of human Fibroblast Growth Factor Receptor 1 (FGFR1), FGFR1 (gene 2260) (P11362 whole entry, looked up): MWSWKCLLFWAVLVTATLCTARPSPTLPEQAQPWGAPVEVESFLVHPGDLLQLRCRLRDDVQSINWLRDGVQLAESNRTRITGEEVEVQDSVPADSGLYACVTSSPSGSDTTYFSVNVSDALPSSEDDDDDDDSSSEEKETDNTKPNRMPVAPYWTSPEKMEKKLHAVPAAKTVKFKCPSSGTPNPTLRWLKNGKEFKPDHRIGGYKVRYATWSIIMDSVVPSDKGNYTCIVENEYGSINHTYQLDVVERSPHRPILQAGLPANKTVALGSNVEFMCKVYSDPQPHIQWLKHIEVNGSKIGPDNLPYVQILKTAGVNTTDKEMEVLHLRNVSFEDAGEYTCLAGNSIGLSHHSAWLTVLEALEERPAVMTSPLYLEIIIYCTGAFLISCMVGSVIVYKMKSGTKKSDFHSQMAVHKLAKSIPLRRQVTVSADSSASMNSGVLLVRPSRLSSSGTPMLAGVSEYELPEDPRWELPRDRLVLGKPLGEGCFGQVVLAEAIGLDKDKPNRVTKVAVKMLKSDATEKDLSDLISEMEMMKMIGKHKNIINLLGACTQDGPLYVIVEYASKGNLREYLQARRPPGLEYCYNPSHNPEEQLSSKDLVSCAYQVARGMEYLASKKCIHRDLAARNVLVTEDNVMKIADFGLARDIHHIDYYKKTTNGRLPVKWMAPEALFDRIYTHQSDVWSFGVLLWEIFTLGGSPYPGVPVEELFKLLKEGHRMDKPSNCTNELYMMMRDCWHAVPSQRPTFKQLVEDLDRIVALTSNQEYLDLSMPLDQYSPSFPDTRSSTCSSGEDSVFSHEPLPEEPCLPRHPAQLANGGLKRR
# Summary of the method: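 Cell-free recombinant kinase with fluorescent substrate, product separated by electrophoretic mobility shift; read 1 hour after dosing, loss of signal relative to DMSO. Initial screen in duplicate at 25 uM, actives followed in concentration series.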
# [8] = molecular target: human IkappaB Kinase alpha (IKKa), CHUK (gene 1147) (UniProt O15111); test: NVS_ENZ_hIKKa: NovaScreen (NVS) Enzymatic Assay for human IkappaB Kinase alpha (IKKa) (AID 2283167)
# Chain of human IkappaB Kinase alpha (IKKa), CHUK (gene 1147) (O15111 whole entry, looked up): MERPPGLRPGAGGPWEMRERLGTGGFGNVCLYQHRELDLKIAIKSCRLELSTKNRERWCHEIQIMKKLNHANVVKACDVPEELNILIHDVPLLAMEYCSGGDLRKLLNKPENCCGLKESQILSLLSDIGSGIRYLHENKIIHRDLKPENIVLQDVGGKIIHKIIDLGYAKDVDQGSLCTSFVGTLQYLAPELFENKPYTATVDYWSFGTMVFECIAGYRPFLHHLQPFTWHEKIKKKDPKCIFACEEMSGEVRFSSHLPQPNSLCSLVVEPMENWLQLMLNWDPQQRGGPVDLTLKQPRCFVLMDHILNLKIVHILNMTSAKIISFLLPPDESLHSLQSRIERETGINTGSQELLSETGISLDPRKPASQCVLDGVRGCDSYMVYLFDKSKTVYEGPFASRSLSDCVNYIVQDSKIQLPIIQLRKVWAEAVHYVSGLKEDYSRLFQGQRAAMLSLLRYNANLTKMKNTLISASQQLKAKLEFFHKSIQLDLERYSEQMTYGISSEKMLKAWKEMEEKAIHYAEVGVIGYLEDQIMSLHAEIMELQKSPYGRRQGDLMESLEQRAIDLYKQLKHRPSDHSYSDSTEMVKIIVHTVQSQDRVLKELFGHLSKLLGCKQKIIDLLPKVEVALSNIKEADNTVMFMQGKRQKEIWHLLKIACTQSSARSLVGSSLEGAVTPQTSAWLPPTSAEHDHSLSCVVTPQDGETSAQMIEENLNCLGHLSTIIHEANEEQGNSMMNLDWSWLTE
# Summary of the method: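 Compounds first run in duplicate at 25 uM, those meeting threshold (e.g. 30% inhibition) retested to maximum 50 uM. Enzyme activity of recombinant IKKa measured by fluorescence with electrophoretic mobility shift separation, 1 hour post-dosing, DMSO baseline.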
# [9] = molecular target: human p21 Activated Kinase 4 (PAK4), PAK4 (gene 10298) (UniProt O96013); test: NVS_ENZ_hPAK4: NovaScreen (NVS) Enzymatic Assay for human p21 Activated Kinase 4 (PAK4) (AID 2283189)
# Chain of human p21 Activated Kinase 4 (PAK4), PAK4 (gene 10298) (O96013 whole entry, looked up): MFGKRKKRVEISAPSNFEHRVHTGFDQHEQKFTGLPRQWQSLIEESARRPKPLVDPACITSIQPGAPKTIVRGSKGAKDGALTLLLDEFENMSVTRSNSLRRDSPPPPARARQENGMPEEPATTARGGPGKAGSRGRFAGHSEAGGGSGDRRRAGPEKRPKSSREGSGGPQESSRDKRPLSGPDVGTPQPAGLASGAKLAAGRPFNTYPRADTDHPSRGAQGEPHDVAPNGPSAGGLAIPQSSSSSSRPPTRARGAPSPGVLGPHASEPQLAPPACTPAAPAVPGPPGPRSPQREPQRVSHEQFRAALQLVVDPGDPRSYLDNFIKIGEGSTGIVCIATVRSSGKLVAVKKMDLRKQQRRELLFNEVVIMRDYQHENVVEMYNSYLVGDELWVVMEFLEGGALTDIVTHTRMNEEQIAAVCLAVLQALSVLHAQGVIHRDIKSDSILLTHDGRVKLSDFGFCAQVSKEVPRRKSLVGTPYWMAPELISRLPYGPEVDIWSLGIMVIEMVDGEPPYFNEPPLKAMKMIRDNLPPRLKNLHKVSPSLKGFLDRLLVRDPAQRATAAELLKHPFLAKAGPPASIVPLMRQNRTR
# Summary of the method: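 Extracted PAK4 enzyme activity read by fluorescence with mobility-shift separation 1 h after chemical addition. Duplicate single-concentration screen at 25 uM, DMSO as negative control.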
# [10] = molecular target: human Tyrosine Protein Kinase Receptor Tie-2 (Tie2), TEK (gene 7010) (UniProt Q02763); test: NVS_ENZ_hTie2: NovaScreen (NVS) Enzymatic Assay for human Tyrosine Protein Kinase Receptor Tie-2 (Tie2) (AID 2283225)
# Chain of human Tyrosine Protein Kinase Receptor Tie-2 (Tie2), TEK (gene 7010) (Q02763 whole entry, looked up): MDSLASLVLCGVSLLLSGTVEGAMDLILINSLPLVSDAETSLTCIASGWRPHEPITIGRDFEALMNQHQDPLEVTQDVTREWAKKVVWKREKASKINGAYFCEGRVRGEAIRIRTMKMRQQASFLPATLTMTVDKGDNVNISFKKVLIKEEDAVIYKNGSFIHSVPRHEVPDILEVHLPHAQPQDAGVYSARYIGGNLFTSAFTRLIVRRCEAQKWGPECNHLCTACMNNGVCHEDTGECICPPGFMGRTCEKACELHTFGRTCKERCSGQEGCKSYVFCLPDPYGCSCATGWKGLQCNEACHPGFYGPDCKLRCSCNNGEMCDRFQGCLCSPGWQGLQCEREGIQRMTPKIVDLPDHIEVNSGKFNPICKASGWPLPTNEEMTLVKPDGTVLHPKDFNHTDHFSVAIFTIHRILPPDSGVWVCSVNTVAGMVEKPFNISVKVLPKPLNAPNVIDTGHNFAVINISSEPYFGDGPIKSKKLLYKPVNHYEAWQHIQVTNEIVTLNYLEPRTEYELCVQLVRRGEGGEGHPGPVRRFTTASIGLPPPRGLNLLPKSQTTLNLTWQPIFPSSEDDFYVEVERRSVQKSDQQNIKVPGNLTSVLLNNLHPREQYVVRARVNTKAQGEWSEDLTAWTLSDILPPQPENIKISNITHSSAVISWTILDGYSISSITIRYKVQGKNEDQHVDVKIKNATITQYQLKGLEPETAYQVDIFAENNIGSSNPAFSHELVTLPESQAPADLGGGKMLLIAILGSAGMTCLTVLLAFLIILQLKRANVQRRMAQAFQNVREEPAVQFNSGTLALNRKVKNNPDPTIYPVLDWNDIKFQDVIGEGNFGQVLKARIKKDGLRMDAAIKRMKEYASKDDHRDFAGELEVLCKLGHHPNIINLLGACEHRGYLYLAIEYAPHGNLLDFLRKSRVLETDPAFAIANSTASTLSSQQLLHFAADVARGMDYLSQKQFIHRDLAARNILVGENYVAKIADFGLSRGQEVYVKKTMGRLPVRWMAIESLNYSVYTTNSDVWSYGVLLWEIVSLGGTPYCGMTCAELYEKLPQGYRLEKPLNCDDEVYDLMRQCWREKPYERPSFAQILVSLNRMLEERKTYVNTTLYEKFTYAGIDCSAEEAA
# Summary of the method: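 Substrate and product were separated by mobility shift and detected by fluorescence after a 1-hour reaction with recombinant Tie2. Chemicals passing a 25 uM single-point screen were titrated to a maximum of 50 uM. Results were normalized to DMSO baseline.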
# [11] = molecular target: human CYP4F12, CYP4F12 (gene 66002) (UniProt Q9HCS2); test: NVS_ADME_hCYP4F12: NovaScreen (NVS) CYP450-related Enzyme Activity (ADME) Assay for human CYP4F12 (AID 2283111)
# Chain of human CYP4F12, CYP4F12 (gene 66002) (Q9HCS2 whole entry, looked up): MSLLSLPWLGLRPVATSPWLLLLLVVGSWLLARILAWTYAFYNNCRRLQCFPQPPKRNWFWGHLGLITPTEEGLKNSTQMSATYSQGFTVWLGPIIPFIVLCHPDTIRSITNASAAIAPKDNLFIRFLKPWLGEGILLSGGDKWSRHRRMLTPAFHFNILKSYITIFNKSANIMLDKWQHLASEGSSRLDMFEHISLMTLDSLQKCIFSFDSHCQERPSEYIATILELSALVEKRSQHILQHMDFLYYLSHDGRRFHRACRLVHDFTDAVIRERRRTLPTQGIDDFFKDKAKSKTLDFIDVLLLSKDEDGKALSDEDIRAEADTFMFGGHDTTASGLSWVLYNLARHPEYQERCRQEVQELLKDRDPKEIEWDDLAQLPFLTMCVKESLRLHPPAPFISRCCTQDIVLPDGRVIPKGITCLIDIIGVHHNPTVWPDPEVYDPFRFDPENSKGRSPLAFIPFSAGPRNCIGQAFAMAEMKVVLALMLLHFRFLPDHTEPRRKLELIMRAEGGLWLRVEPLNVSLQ
# Summary of the method: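 Recombinant enzyme with a fluorescent substrate, signal read at 0.5 h post-dose; activity loss analysed relative to acetonitrile. Compounds first run in duplicate at 10 uM, with follow-up concentration-response testing of actives.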
# [12] = molecular target: Voltage-dependent N-type calcium channel subunit alpha-1B (Rattus norvegicus) (UniProt Q02294); test: NVS_IC_rCaChN: NovaScreen (NVS) Ion Channel Assay for rat Calcium Channel, Type N (CaChN) (AID 2283317)
# [13] = molecular target: Protein deacetylase HDAC6 (Homo sapiens) (UniProt Q9UBN7); test: NVS_ENZ_hHDAC6: NovaScreen (NVS) Enzymatic Assay for human Histone Deacetylase 6 (HDAC6) (AID 2283164)
# Summary of the method: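 Concentration-response runs up to 50 uM followed a duplicate 25 uM single-point screen. Deacetylase activity of recombinant human HDAC6 read by fluorescence after 1 h, with mobility-shift separation of substrate and product; DMSO as baseline.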
# [14] = molecular target: rat Monoamine Oxidase, MAO-B, Peripheral (MAOBP), Maob (gene 25750) (UniProt P19643); test: NVS_ENZ_rMAOBP: NovaScreen (NVS) Enzymatic Assay for rat Monoamine Oxidase, MAO-B, Peripheral (MAOBP) (AID 2283242)
# [15] = molecular target: Norway rat Vesicular Monoamine Transporter (VMAT2), neurotransmitter transporter, Slc18a2 (gene 25549) (UniProt Q01827); test: NVS_TR_rVMAT2: NovaScreen (NVS) Transporter Assay for Norway rat Vesicular Monoamine Transporter (VMAT2), neurotransmitter transporter (AID 2283376);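 further: actives lower the bound radioligand signal below the DMSO level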
# Summary of the method: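 Using rat forebrain membranes, specific radioligand binding to VMAT2 was measured by filtration and scintillation counting after 1 hour. Chemicals screened at 25 uM in duplicate, actives retested in concentration series, DMSO baseline.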
# [16] = molecular target: human MET Proto-Oncogene, Receptor Tyrosine Kinase (MET), MET (gene 4233) (UniProt P08581); test: NVS_ENZ_hMet: NovaScreen (NVS) Enzymatic Assay for human MET Proto-Oncogene, Receptor Tyrosine Kinase (MET) (AID 2283180)
# Summary of the method: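 Hits from a 25 uM duplicate screen were retested in concentration series up to 50 uM. Enzyme activity was measured by fluorescence after electrophoretic separation of product from substrate, 1 h after compound addition, relative to DMSO.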
# [17] = molecular target: human Phosphatase and Tensin Homolog (PTEN), PTEN (gene 5728) (UniProt P60484); test: NVS_ENZ_hPTEN: NovaScreen (NVS) Enzymatic Assay for human Phosphatase and Tensin Homolog (PTEN) (AID 2283203)
# Summary of the method: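 Loss of fluorescent product signal after mobility-shift separation reports PTEN activity, recombinant human enzyme, 1 h after compound addition. Single 25 uM duplicate screen, then concentration-response on actives; DMSO baseline.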
# [18] = molecular target: human Protein Tyrosine Phosphatase Non-receptor Type 2 (PTPN2), PTPN2 (gene 5771) (UniProt P17706); test: NVS_ENZ_hPTPN2: NovaScreen (NVS) Enzymatic Assay for human Protein Tyrosine Phosphatase Non-receptor Type 2 (PTPN2) (AID 2283207)
# Summary of the method: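 Activity measured as fluorescence after mobility-shift separation of substrate and product, 1 h after compound. Duplicate single-point 25 uM primary testing, concentration series for actives; inhibition scored as signal loss relative to DMSO baseline.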
# [19] = TOX21_TRB_BLA_Agonist_Followup_viability: Viability Assessment in the Tox21 Thyroid Hormone Receptor beta Agonism Beta-lactamase (BLA) Follow-Up Assay (AID 2283956)
# Summary of the method: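 Viability was read as CellTiter-Glo luminescence in the same wells as the TRb-bla agonist read-out. HEK293T GAL4-TRb LBD cells were treated for 18 h (37C, 5% CO2) at 11 concentrations in triplicate. Fits were bidirectional versus DMSO baseline.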
smiles,measurement,setting,value
CCCCC(CC)COC(=O)c1ccc(C(=O)OCC(CC)CCCC)cc1 (stereo not drawn),outcome,[1],inactive
CC(C)(C)[C@@H](O)[C@@H](Cc1ccc(Cl)cc1)n1cncn1,AC50,[2],5.82 µM (active)
same,AC50,[3],5.84 µM (active)
same,outcome,[4],inactive
c1ccc2c(c1)Cc1ccccc1-2,outcome,[1],inactive
same,outcome,[5],inactive
CC/C(=C(\c1ccccc1)c1ccc(OCCN(C)C)cc1)c1ccccc1,AC50,[1],17 µM (active)
same,AC50,[6],25.4 µM (active)
same,outcome,[6],inactive
same,AC50,[7],33.5 µM (active)
same,outcome,[8],inactive
same,outcome,[9],inactive
same,outcome,[10],inactive
CNC(=O)[C@H]1O[C@@H](n2cnc3c(NCc4cc(Cl)ccc4OCc4cc(C)no4)ncnc32)[C@H](O)[C@@H]1N,outcome,[11],inactive
same,outcome,[6],inactive
same,outcome,[7],inactive
COC(=O)CCC(=O)OC,outcome,[11],inactive
same,outcome,[12],inactive
CCc1ccc(O)c(C(C)(C)C)c1,outcome,[11],inactive
same,outcome,[13],inactive
Cc1occc1C(=O)Nc1ccc(C(=O)N2CCC(F)(F)/C(=C\C(=O)N3CCC(N4CCCCC4)CC3)c3ccccc32)cc1,AC50,[11],1.24 µM (active)
same,AC50,[14],9.05 µM (active)
same,AC50,[15],5.73 µM (active)
O=c1[nH]cnc2c1ncn2[C@H]1CC[C@@H](CO)O1,outcome,[6],inactive
same,outcome,[7],inactive
same,outcome,[13],inactive
same,outcome,[8],inactive
same,outcome,[16],inactive
same,outcome,[9],inactive
same,outcome,[17],inactive
same,outcome,[18],inactive
same,outcome,[10],inactive
same,outcome,[19],inactive

# Reference: PubChem BioAssay (EPA / NIEHS)
